Source: the supplement of paper PMC10681739

The sequences below were run against T1, ETS1 (UniProt P14921) (assay: ETS1 binding intensity (PBM fluorescence) in presence of RUNX1, normalised to ETS1-only experiment (arbitrary fluorescence units); higher = stronger binding). Conditions: ETS1 concentration 1 nM; RUNX1 concentration 25 nM.
T1 sequence: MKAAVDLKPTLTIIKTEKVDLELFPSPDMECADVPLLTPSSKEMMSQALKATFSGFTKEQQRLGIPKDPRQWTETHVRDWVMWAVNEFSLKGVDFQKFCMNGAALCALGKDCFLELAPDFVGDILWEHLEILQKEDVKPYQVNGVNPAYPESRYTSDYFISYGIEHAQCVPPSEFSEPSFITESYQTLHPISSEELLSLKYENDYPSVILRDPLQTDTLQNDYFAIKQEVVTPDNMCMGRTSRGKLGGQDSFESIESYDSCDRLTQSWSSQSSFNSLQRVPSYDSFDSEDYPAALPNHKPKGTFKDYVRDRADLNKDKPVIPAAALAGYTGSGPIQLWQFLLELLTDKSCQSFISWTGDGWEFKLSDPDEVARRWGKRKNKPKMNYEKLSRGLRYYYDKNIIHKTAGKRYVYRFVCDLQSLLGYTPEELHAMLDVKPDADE
Description: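 Cooperative genomic-context PBM: 36-bp genomic probes with neighbouring ETS1 and RUNX1 sites, double-stranded on Agilent 4x180k arrays. Full-length recombinant human ETS1 (1 nM) was incubated alone or with RUNX1 (25 nM) and detected with anti-ETS1 antibody plus Alexa488 secondary. Value is the median fluorescence intensity over 4 replicate spots; the ETS1+RUNX1 data were normalised to the ETS1-only data using probes without RUNX1 sites. The 36-bp variable region sits on the array probe with constant linker/primer flanks that are not printed.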
For GCGGAGGGAAGCGGAAATACTTGCGGTGGGGGCGAC, the ETS1 binding intensity was 19400.
AAGGTGGAAAAAGGATGTGGTTCTAAGCTGGCTTCT gave an ETS1 binding intensity of 1120.
For TAGTCCGCTACAGGAAGGTGGTCATCCTCGGATACC, the ETS1 binding intensity was 1170.
TCTGTGACTACGCGGATGTTGTGGGCGGCTACATGC gave an ETS1 binding intensity of 1810.
CATCTACTGAGGAAGTGTAAGCCACAATAAGAAGCC showed an ETS1 binding intensity of 869.
With CTGCACAAGGAAGCGCCTGTGTTGCTGTGGGCGGAG the ETS1 binding intensity was 402.
In the case of CAGATTCGTGTTTCCGTGCCCGCAGCTCCGTCAGCT, the ETS1 binding intensity is reported as 362.
With CGCCTCATTTCCTGTGCAACTGCGGTAAAAATAGGA the ETS1 binding intensity was 5000.
For TGGATGGCGGCGGATACTGCCCATGCCGCAAGGCCG, the ETS1 binding intensity was 532.
ACAGCGCCTCTTCCTGCTCTACCACATCTGATGTCC was tested, and the ETS1 binding intensity was 352.
With CTTCTCGCGGAAGCGGCACAAGCCGCAGTACAGCGC the ETS1 binding intensity was 495.
CCGCTTCCGGGACGCGAATCGCTCTGCGGCTGCGTC gave an ETS1 binding intensity of 722.
CAGCTGCCTCCAGGAAGCGGTAAGTGACTCTGGTGG showed an ETS1 binding intensity of 1660.
Sequence CCGCTTCCTTAGAGGTTAAGTGGTGGTGGTTCAGTT has an ETS1 binding intensity of 391.
For TCTCTTCCGTTCTCTGGTAGCTTTGTGGTAGCTTTG, the ETS1 binding intensity was 534.
In the case of TTCAACAAGGTTTTCCTGTGGTTACCCCATGCTTTG, the ETS1 binding intensity is reported as 451.
For ACTCCGCCCCTTCCGCCTGGCGGTTCCACTTCTCGG, the ETS1 binding intensity was 456.
Sequence GTATCACTTCCTGTTTTCCTCTGTGGCTTACTGCTG has an ETS1 binding intensity of 3330.
TGTGAACTGACAGGATGTGGTACAAGGCTTACAAAG gave an ETS1 binding intensity of 8820.
CCACGGCTGGCTTCCTGTGTGGTTGGCACGCCTTAC was tested, and the ETS1 binding intensity was 1210.
In the case of AGGCCGCCTACAGGATGTTGGAAACCACAGGGCCCG, the ETS1 binding intensity is reported as 29100.
Work on GAGGGGAGGATGTCTGAGCTTTTAATTGTGGTTTCA yielded an ETS1 binding intensity of 1050.
TCCCCACATCCTTTAAAACGATGAGATAACCACATG was tested, and the ETS1 binding intensity was 636.
TTGAAAAGGAAGTTCATTTGTACTGAGGTGGTTTTA gave an ETS1 binding intensity of 698.
With GCTCTTCACTTCCTGTGGCTCCCGCAGCGGCCGCCG the ETS1 binding intensity was 1560.
Sequence GCCAGCGGGGCTTCCGGCCCCGCAGGCAGAAGTCGA has an ETS1 binding intensity of 1290.
TGGCTGTGTCCCGGAAGTGGTCATAAGCTGGGTCCC was tested, and the ETS1 binding intensity was 9830.
CTCATCAGTCATCCGGCTGGACCGCAGGAGCTCTCC was tested, and the ETS1 binding intensity was 500.
TGGGGCCCGGAAGCGCTGGCGCCTTGCGGCCAGAAG was tested, and the ETS1 binding intensity was 3180.
For TTACCATCGCCCTTCCTGTGGGCTGGGAGGCCAGGT, the ETS1 binding intensity was 373.
With TGTCCGCACCCCACTTCCGCCCCGCAGAGGGCAACG the ETS1 binding intensity was 3480.
Sequence ACCCTCTTTCCGGTGGAAAGCTGCGGCCTCCCAGAG has an ETS1 binding intensity of 380.
For TGCTTTTCAGGTGCAGGAAGTGGTTTGCCTTTGCCC, the ETS1 binding intensity was 11000.
GGTGACACGGCCGGCTTCCTGCCGCAGAGCTCCTGG was tested, and the ETS1 binding intensity was 639.
ACACTGAGCTGAACGGAAATGTGGTTCTCACCTCAT gave an ETS1 binding intensity of 3100.
For AGGACCGGAAGTGCCCGAGGGCGGCCGCAGAACGGT, the ETS1 binding intensity was 16700.
GGTTGTAAGTTCACAGGATGTGGTGTGTCCCTGTGG was tested, and the ETS1 binding intensity was 6360.
With AAACCAGAGGAAGTGGATTCCAACCACAAACCTCAC the ETS1 binding intensity was 4210.
Work on CGTTATTTCCGGGGCTGGGTTAACGCAGCGGTTCCA yielded an ETS1 binding intensity of 692.
Sequence GAAGTGAGGTCAGGATGTGGTGGGTGACCCCTGAAA has an ETS1 binding intensity of 1340.
